Measurements: PubChem BioAssay AID1159580 (chemical genetic matrix, 2015)
Where “and” joins values, the source holds several entries; their conditions need not be identical. Identical values can stand only once. About 2,000 (36%) of roughly 5,500 compounds were called active. Not shown: some 18% with an inconclusive outcome. No stated cut-off is given here; in the data, active means normalized growth mostly below about 0.91 (no sharp cut-off); inconclusive means no clear call, values can overlap the other calls; inactive means mostly above about 0.92. The list shows a part of the results.

Experiment: chemical genetic growth profiling, strain panel (AID 1159580);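 further: tested at 20 µM; growth read once vehicle control cultures reached saturation at 30 °C; 1 = growth at the plate median or of vehicle wells; lower values mean less growth of the strain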
Conditions: S. cerevisiae deletion strains, growth OD

Measured: normalized growth

O=C(O)c1cc(O)c(O)c(O)c1
inactive: locus YAL021C, strain ccr4, hits give low values 1.05 | locus YAL026C, strain drs2, hits give low values 1.03 | locus YAL030W, strain snc1, hits give low values 1.02 | locus YBL061C, strain skt5, hits give low values 1.03 | locus YBR009C, strain hhf1, hits give low values 1.02 | locus YBR021W, strain FUR4, hits give low values 1.03 | locus YBR023C, strain chs3, hits give low values 1.04 | locus YBR171W, strain sec66, hits give low values 1.03 | locus YBR229C, strain ROT2, hits give low values 1.03 | locus YBR231C, strain swc5, hits give low values 1.01 | locus YBR279W, strain paf1, hits give low values 1.02 | locus YCL011C, strain gbp2, hits give low values 1.02 | locus YCL016C, strain dcc1, hits give low values 1.04 | locus YCL029C, strain bik1, hits give low values 1.07 | locus YCL069W, strain vba3, hits give low values 1.01 | locus YCR088W, strain abp1, hits give low values 1.02 | locus YDL005C, strain med2, hits give low values 1.02 | locus YDL035C, strain GPR1, hits give low values 1.07 | locus YDL040C, strain nat1, hits give low values 1.02 | locus YDL074C, strain BRE1, hits give low values 1.14 | locus YDL101C, strain DUN1, hits give low values 1.03 | locus YDL185W, strain tfp1, hits give low values 1.03 | locus YDL192W, strain arf1, hits give low values 1.03 | locus YDR001C, strain nth1, hits give low values 1.01 | locus YDR069C, strain doa4, hits give low values 1.01 | locus YDR101C, strain arx1, hits give low values 0.996 | locus YDR137W, strain rgp1, hits give low values 1.13 | locus YDR150W, strain NUM1, hits give low values 1.03 | locus YDR159W, strain sac3, hits give low values 0.987 | locus YDR162C, strain NBP2, hits give low values 1.04 | locus YDR195W, strain ref2 0.996 | locus YDR297W, strain sur2, hits give low values 1.02 | locus YDR318W, strain mcm21, hits give low values 1.04 | locus YDR334W, strain swr1, hits give low values 1.04 | locus YDR335W, strain msn5, hits give low values 1.02 | locus YDR388W, hits give low values 1.02 | locus YDR392W, strain spt3, hits give low values 0.993 | locus YDR502C, strain sam2, hits give low values 1.04 | locus YEL003W, strain gim4, hits give low values 0.996 | locus YEL037C, strain rad23, hits give low values 1.02 | locus YEL061C, strain CIN8 (second series), hits give low values 1.02 | locus YEL061C, strain CIN8, hits give low values 1.03 | locus YER015W, strain faa2, hits give low values 1 | locus YER016W, strain bim1, hits give low values 1.04 | locus YER110C, hits give low values 1.02 | locus YER111C, strain swi4, hits give low values 1.02 | locus YER155C, strain BEM2 (second series), hits give low values 1.08 | locus YER155C, strain BEM2, hits give low values 1.03 | locus YER167W, strain BCK2, hits give low values 1.03 | locus YFR010W, strain ubp6, hits give low values 0.998 | locus YGL078C, strain dbp3, hits give low values 1.03 | locus YGL086W, strain mad1, hits give low values 1.03 | locus YGL167C, strain pmr1, hits give low values 1.02 | locus YGL173C, strain kem1, hits give low values 0.994 | locus YGL227W, strain vid30, hits give low values 1.02 | locus YGL240W, strain doc1, hits give low values 1.01 | locus YGL248W, strain PDE1, hits give low values 1.08 | locus YGL253W, strain hxk2, hits give low values 1.03 | locus YGR078C, strain PAC10, hits give low values 1.04 | locus YGR135W, strain pre9, hits give low values 1.07 | locus YGR252W, strain gcn5, hits give low values 1.07 | locus YHR013C, strain ard1, hits give low values 1.04 | locus YHR027C, strain rpn1, hits give low values 1.01 | locus YHR030C, strain SLT2, hits give low values 0.966 | locus YHR079C, strain IRE1 (second series), hits give low values 1.03 | locus YHR079C, strain IRE1, hits give low values 0.969 | locus YHR094C, strain hxt1, hits give low values 1.02 | locus YHR129C, strain ARP1, hits give low values 1.05 | locus YHR142W, strain chs7, hits give low values 1.03 | locus YHR200W, strain rpn10, hits give low values 1.02 | locus YIL066C, strain RNR3, hits give low values 1.05 | locus YIL073C, strain SPO22, hits give low values 1.23 | locus YIL125W, strain kgd1, hits give low values 1.02 | locus YIR030C, strain dcg1, hits give low values 1.05 | locus YJL092W, strain hpr5, hits give low values 1.03 | locus YJL095W, strain BCK1 (second series), hits give low values 1.03 | locus YJL095W, strain BCK1, hits give low values 1.12 and 0.981 | locus YJL115W, strain asf1, hits give low values 1.02 | locus YJL129C, strain trk1, hits give low values 1.08 | locus YJL134W, strain LCB3, hits give low values 1.03 | locus YJL154C, strain vps35, hits give low values 1.03 | locus YJL164C, strain tpk1, hits give low values 1.01 | locus YJL166W, strain qcr8, hits give low values 1.04 | locus YJL168C, strain set2, hits give low values 1.02 | locus YJL187C, strain SWE1 (second series), hits give low values 1.07
